{"source": "ChEMBL document CHEMBL3988442", "about": "“University of Dundee, Small-Polar-MMV Screening Library” (2021)"}
{"target": "AMP-activated protein kinase, AMPK (Homo sapiens) (UniProt P54646+O43741+P54619+Q9UGJ0+Q9Y478+Q13131+Q9UGI9)", "test": "AMP-dependent Kinase enzyme assay. An in vitro enzyme assay that detects ADP turnover that is directly proportional to AMPK activity. This uses naive AMPK that is activated during the assay with MK-8722", "format": "functional", "set-up": "scale not given: direction of the effect not stated beside the values", "conditions": "30 µM", "units": {"Percent Effect": "%"}}
{"smiles": "CC(C)c1ccc(/C=C/CC(=O)NC2CCS(=O)(=O)CC2)cc1", "Percent Effect": -2.16}
{"smiles": "Cc1nn(C)c(C)c1CC(=O)NCC1(C(N)=O)CCOCC1", "Percent Effect": -4.43}
{"smiles": "CN(C)c1nc2sc(C(=O)N3CCNC(=O)CC3)cc2s1", "Percent Effect": 0.0719}
{"smiles": "COC1CCN(c2ccc(F)cc2CN(C)S(C)(=O)=O)CC1", "Percent Effect": 6.29}
{"smiles": "Cc1nn(C)c(C)c1-c1ccc(=O)n(C(C)C(=O)NC2CC2)n1", "note": "(stereo not given)", "Percent Effect": 9.59}
{"smiles": "Cc1csc(CCNC(=O)N2CCC(n3cccc3)CC2)n1", "Percent Effect": -3.41}
{"smiles": "CN(Cc1ccncc1)Cc1cnn(-c2ccc(F)cc2)c1", "Percent Effect": 11.6}
{"smiles": "Cc1nc2c(c(NCCNC(=O)C(C)C)n1)Cc1ccccc1OC2", "Percent Effect": 3.56}
{"smiles": "CN(C)c1cc(CNC(=O)C2COc3ccccc3O2)ccn1", "note": "(stereo not given)", "Percent Effect": 0.412}
{"smiles": "CCCc1nnc(N2CCN(C3CCCC3)CC2)o1", "Percent Effect": 3.52}
{"smiles": "CN(C)CCN(Cc1cccc(F)c1)C(=O)c1ccn(C)c(=O)c1", "Percent Effect": 9.63}
{"smiles": "CCCC(=O)Nc1cccc([C@H]2C[C@@H](NC(C)=O)CCO2)c1", "Percent Effect": 13.7}
{"smiles": "CC(C)OCCCNC(=O)CN1CCN(c2nccs2)CC1", "Percent Effect": 4.26}
{"smiles": "Cc1cnc(N2CCN(C(C)C(N)=O)CC2)nc1", "note": "(stereo not given)", "Percent Effect": -0.289}
{"smiles": "Cc1ccccc1NC(=O)CCNC(=O)c1ccoc1", "Percent Effect": -10.8}
{"smiles": "CN1CCCC1c1ccnc2nccn12", "note": "(stereo not given)", "Percent Effect": 6.44}
{"smiles": "COc1c(C)cnc(CN2CCn3c(nnc3C(C)C)C2)c1C", "Percent Effect": 22}
{"smiles": "CCC1(CC)CC(=O)N(CC(O)c2ccc(F)cc2)C1=O", "note": "(stereo not given)", "Percent Effect": 8.69}
{"smiles": "CCC(=O)c1cccc(S(=O)(=O)NC(C)C#N)c1", "note": "(stereo not given)", "Percent Effect": -2.44}
{"smiles": "FC(F)(F)Oc1ccc(CN2CCCC(n3cncn3)C2)cc1", "note": "(stereo not given)", "Percent Effect": 3.31}
{"smiles": "COCCN(C)C[C@@H]1CN(Cc2ccnc3ccccc23)C[C@@H]1CO", "Percent Effect": -4.2}
{"smiles": "Cc1ncc2c(n1)CN(Cc1nc(-c3ccsc3)oc1C)CC2", "Percent Effect": -40.6}
{"smiles": "O=C(c1cc(C2CC2)on1)N1C[C@H]2CC[C@](O)(c3ccc(F)cc3)[C@H]2C1", "Percent Effect": 12.8}
{"smiles": "O=C(NCc1nnc2n1CCC2)c1cn(-c2cccc(Br)c2)nn1", "Percent Effect": 2.86}
{"smiles": "COc1cc(COCC2CCN(Cc3cccnc3)CC2)cc(OC)c1", "Percent Effect": 1.38}
{"smiles": "CC(C)Cn1cc(NC(=O)c2cccc(N(C)C)c2)cn1", "Percent Effect": 1.9}
{"smiles": "CSCCC(NC(N)=O)C(=O)NCc1cnn(-c2ccccc2)c1", "note": "(stereo not given)", "Percent Effect": -5.05}
{"smiles": "O=C(CNc1ccc(OC2CCOC2)cc1)NCc1ccc(F)cc1", "note": "(stereo not given)", "Percent Effect": 18.1}
{"smiles": "CCS(=O)(=O)NCc1nc(C)cc(N2CCCC2)n1", "Percent Effect": 2.4}
{"smiles": "Cc1ccc(-c2cc(C(=O)N(C)Cc3noc4c3CCCC4)[nH]n2)o1", "Percent Effect": 4.24}
{"smiles": "COc1ccc(CNC(C)c2cnn(C)c2)cc1OC1CCCC1", "note": "(stereo not given)", "Percent Effect": 8.55}
{"smiles": "CC(=O)N1CCc2c(nc(N(C)C)nc2NCCCn2ccnc2C)C1", "Percent Effect": 7.72}
{"smiles": "CCSc1cc(C(=O)N(CC(F)F)C(C)C)ccn1", "Percent Effect": 2.16}
{"smiles": "CC(C)(C)SCCN1CC(=O)N2CC[C@@H](O)C[C@H]2C1=O", "Percent Effect": 3.02}
{"smiles": "O=C(C1CNCCN1C(=O)CCOc1ccccc1)N1CCOCC1", "note": "(stereo not given)", "Percent Effect": 13}
{"smiles": "Cc1nnc(-c2cccc(C#N)c2)n1C1CCCN(C(C)C)C1=O", "note": "(stereo not given)", "Percent Effect": 4.62}
{"smiles": "Nc1ncnc2nc(C3CCCCN3)ccc12", "note": "(stereo not given)", "Percent Effect": 15.5}
{"smiles": "Clc1ccc(COCC2CCN(Cc3ccccn3)CC2)cc1", "Percent Effect": 4.9}
{"smiles": "Cc1csc(CCNC(=O)N2CCC(NC(=O)OC(C)(C)C)CC2)n1", "Percent Effect": -1.4}
{"smiles": "Cn1cc(CN(C(=O)c2ccc(O)c(Cl)c2)C2CC2)cn1", "Percent Effect": 10.3}
